The campaign covered roughly 5,500 compounds. About 2,000 (36%) were called active. About 18% were inconclusive and are not listed. Rule as the data show it: active = normalized growth mostly below about 0.91 (no sharp cut-off); inconclusive = no clear call, values can overlap the other calls; inactive = mostly above about 0.92. Some of the results follow.
Assay: chemical genetic growth profiling, strain panel (AID 1159580);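 also: tested at 20 µM; growth read once vehicle control cultures reached saturation at 30 °C; 1 = growth at the plate median or of vehicle wells; lower values mean less growth of the strain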
Conditions: S. cerevisiae deletion strains, growth OD

Measured: normalized growth

O=c1c2ccccc2nc2n1CCc1c-2[nH]c2ccccc12
inactive: locus YAL013W, strain DEP1, stronger effect = lower value 1.02 | locus YAL040C, strain CLN3, stronger effect = lower value 0.981 | locus YCL061C, strain MRC1 (second series), stronger effect = lower value 1.01 | locus YDR150W, strain NUM1, stronger effect = lower value 1.01 | locus YDR363W, strain ESC2, stronger effect = lower value 1.02 | locus YER002W, strain NOP16, stronger effect = lower value 0.996 | locus YGR078C, strain PAC10, stronger effect = lower value 1 | locus YJR075W, strain HOC1, stronger effect = lower value 1.02 | locus YMR263W, strain SAP30, stronger effect = lower value 1.01 | locus YMR307W, strain GAS1, stronger effect = lower value 0.999 | locus YNL128W, strain TEP1, stronger effect = lower value 0.964 | locus YNL153C, strain GIM3, stronger effect = lower value 0.928 | locus YNL175C, strain NOP13, stronger effect = lower value 0.945 | locus YNL197C, strain WHI3, stronger effect = lower value 0.97 | locus YNL224C, strain SQS1, stronger effect = lower value 0.982 | locus YNL322C, strain KRE1, stronger effect = lower value 1.02 | locus YOR083W, strain WHI5 (second series), stronger effect = lower value 0.906 | locus YPL055C, strain LGE1, stronger effect = lower value 1.02 | locus YPL241C, strain CIN2, stronger effect = lower value 1

Reference: PubChem BioAssay AID1159580 (chemical genetic matrix, 2015)
